From the supplement of paper PMC13380429

System: Vero E6 infected with SARS-CoV-2
Assay: inhibition of SARS-CoV-2 cytopathic effect; higher = more antiviral protection, active = above 15
Conditions: 48 h

Measured: inhibition of SARS-CoV-2 cytopathic effect

CN1C(CSCC(F)(F)F)Nc2cc(Cl)c(S(N)(=O)=O)cc2S1(=O)=O (stereo not given) [polythiazide]
inactive: 1 nM -0.4% | 8.33 nM 0.91% | 100 nM 3.31% | 833.33 nM -0.95% | 10000 nM -1.62%

CC1(C)CC(=O)c2c(C(F)(F)F)nn(-c3ccc(C(N)=O)c(N[C@H]4CC[C@H](O)CC4)c3)c2C1
inactive: 1 nM 1.9% | 8.33 nM 1.97% | 100 nM -3.3% | 833.33 nM -1.33% | 10000 nM -0.66%

O=C(O)c1cc2ccccc2s1
inactive: 1 nM -0.94% | 8.33 nM -1.01% | 100 nM -0.94% | 833.33 nM -0.45% | 10000 nM 0.62%

CC(C)NCC(O)c1cc(O)cc(O)c1 (stereo not given) [metaproterenol]
inactive: 1 nM -0.95% | 8.33 nM 3.21% | 100 nM 0.75% | 833.33 nM -1.4% | 10000 nM 0.75%

O=C(O)CNC(=O)C(CS)Cc1ccccc1 (stereo not given) [thiorphan]
inactive: 1 nM -4.27% | 8.33 nM -1.61% | 100 nM -5.99% | 833.33 nM -4.04% | 10000 nM -6.09%

C=CC1=C(C)C2=CC3=NC(=C(CC(=O)O)C4=NC(=C(C)C4=C(O)O)C=c4[nH]c(c(C)c4CC)=CC1=N2)C(CCC(=O)O)C3C (stereo not given) [chlorophyllin]
inactive: 1 nM -0.57% | 8.33 nM -1.3% | 100 nM -0.92% | 833.33 nM -4.38% | 10000 nM -10.6%

CN1C(=O)/C(=C2/C(=O)Nc3ccccc32)c2ccccc21 [meisoindigo]
active: 10000 nM 18.2%
inactive: 1 nM -1.49% | 8.33 nM -3.61% | 100 nM -2.28% | 833.33 nM 1.46%

Cc1nccn1CCC(C(N)=O)(c1ccccc1)c1ccccc1 [imidafenacin]
inactive: 1 nM -0.4% | 8.33 nM -0.55% | 100 nM 1.32% | 833.33 nM 4.43% | 10000 nM 0.89%

COC[C@@H](NC(C)=O)C(=O)NCc1ccccc1 [Lacosamide]
inactive: 1 nM -11.7% | 8.33 nM -10.6% | 100 nM -8.79% | 833.33 nM -10.4% | 10000 nM -12.7%

CC1=C(CC(=O)O)c2cc(F)ccc2/C1=C\c1ccc([S+](C)[O-])cc1 (stereo not given) [sulindac]
inactive: 1 nM -0.99% | 8.33 nM -2.82% | 100 nM -1.46% | 833.33 nM -0.62% | 10000 nM -2.36%

N#CSc1cc(SC#N)c(N)nc1N
inactive: 1 nM -1.78% | 8.33 nM 0.62% | 100 nM 3.56% | 833.33 nM 0.7% | 10000 nM 11.2%

CC[C@@H](C)N(C)C(=O)c1cc2ccccc2c(-c2ccccc2Cl)n1
inactive: 1 nM -0.84% | 8.33 nM 0.72% | 100 nM -0.6% | 833.33 nM 2.81% | 10000 nM 2.78%

CC1CCc2cc(F)cc3c(=O)c(C(=O)O)cn1c23 (stereo not given) [flumequine]
inactive: 1 nM -0.77% | 8.33 nM 0.46% | 100 nM -0.95% | 833.33 nM -0.27% | 10000 nM -0.64%

O=C(O)[C@]1(Cc2cccc(Nc3nccs3)n2)CC[C@@H](Oc2cccc(Cl)c2F)CC1
inactive: 1 nM 0.11% | 8.33 nM -0.24% | 100 nM -0.82% | 833.33 nM -6.57% | 10000 nM -5.28%

CN(N=O)C(=O)N[C@@H](C=O)[C@@H](O)[C@H](O)[C@H](O)CO [streptozotocin]
inactive: 1 nM -2.28% | 8.33 nM -2.25% | 100 nM 2.59% | 833.33 nM 1% | 10000 nM 3.27%

Cc1onc(-c2ccccc2Cl)c1C(=O)N[C@@H]1C(=O)N2[C@@H]1SC(C)(C)[C@@H]2C(=O)O [cloxacillin]
inactive: 1 nM 2.33% | 8.33 nM -1.52% | 100 nM 0.8% | 833.33 nM 3.43% | 10000 nM 1.27%

CCC/C=C1\OC(=O)C2=C1CCC=C2 [ligustilide]
inactive: 1 nM 8.3% | 8.33 nM 9.89% | 100 nM 8.75% | 833.33 nM 5.16% | 10000 nM 5.79%

Cc1cc(NS(=O)(=O)c2ccc(N)cc2)no1 [sulfamethoxazole]
inactive: 1 nM 2.98% | 8.33 nM 0.81% | 100 nM 0.9% | 833.33 nM 0.68% | 10000 nM 0.81%

c1ccc(Cn2c(N3CCNCC3)nc3ccccc32)cc1 [lerisetron]
inactive: 1 nM 1.65% | 8.33 nM -0.34% | 100 nM -0.91% | 833.33 nM -3.79% | 10000 nM -5.52%

Oc1nc(O)c2cn[nH]c2n1 [oxypurinol]
inactive: 1 nM -1.15% | 8.33 nM -1.53% | 100 nM -2.43% | 833.33 nM -2.52% | 10000 nM 1.11%
